A short description of assay [1]: NCI Yeast Anticancer Drug Screen. Data for the rad50 strain (AID 155).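 Also: 0% = growth of vehicle-only cultures of the same strain.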 The following applies: S. cerevisiae rad50 strain growth inhibition; at 50.0 µM; active compounds read high. The method in brief: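 Genetically altered yeast (DNA repair pathway); compound treatment; growth inhibition vs vehicle ctrl.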
The nature of assay [2]: NCI Yeast Anticancer Drug Screen. Data for the mec2-1 strain (AID 157). To be noted: S. cerevisiae mec2-1 strain, at 50.0 µM, active compounds read high. The method in brief:
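Yeast mec2-1 mutant treated with compound. Readout: growth inhibition vs vehicle controls.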

Assay [3] can be described thus: NCI Yeast Anticancer Drug Screen. Data for the sgs1 mgt1 strain (AID 161).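 Also: 0% = growth of cultures given vehicle only.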 The following applies: S. cerevisiae sgs1 mgt1 strain, at 50.0 µM, active compounds read high. The method in brief: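 Mutant yeast exposed to compound; growth scored against vehicle-only wells.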
Assay [4] in a line: NCI Yeast Anticancer Drug Screen. Data for the cln2 rad14 strain (AID 165).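 Also: 0% = growth equal to vehicle treated cultures.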 To be noted: S. cerevisiae cln2 rad14 strain, at 50.0 µM, active compounds read high. In short, it runs like this:
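cln2 rad14 yeast strain; compound exposure; growth inhibition read vs vehicle controls.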

Assay [5] in a line: NCI Yeast Anticancer Drug Screen. Data for the bub3 strain (AID 167). The following applies: S. cerevisiae bub3 mutant strain, at 50.0 µM, active compounds read high. In short, it runs like this:
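Yeast carrying a defined mutation is treated with each compound, and growth is compared with that of vehicle-exposed cells to give inhibition.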

Assay [6] can be described thus: NCI Yeast Anticancer Drug Screen. Data for the mlh1 rad18 strain (AID 175). To be noted: S. cerevisiae mlh1 rad18 strain growth inhibition; at 50.0 µM; active compounds read high. In short, it runs like this:
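Yeast w/ defined DNA-repair lesions; compound exposure; growth vs vehicle controls → % inhibition.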

This is part of a sample that, as a whole, favours compounds with a hit. Of some 79,000 tested, about 15% had one in any assay. Values without a mark were called inactive. Activity calls are given as the source filed them. Rule as the data show it: active = growth inhibition above about 70%; inactive = the rest.

This note sets out measurements from PubChem BioAssay (NCI).

In the case of `Cc1ccc(-c2n[nH]c(=O)n2N2C(=O)C=CC2=O)cc1`, the growth inhibition in assay [1] was -9.05%; in assay [2] it was -20.6%; in assay [3], -26.3%; in assay [4] it was -1.2%; in assay [5], -15.4%; in assay [6], -59.9%.
Take `CC(=O)Nc1c(Cl)cccc1[N+](=O)[O-]`: the growth inhibition is -25.1% in assay [1]; -18.8% in assay [2]; -4.75% in assay [3]; -26.4% in assay [4]; -5.8% in assay [5]; 5.85% in assay [6].
For the molecule `Cc1c2c(=O)oc3ccc(Cl)cc3c2nn1-c1ccccc1`, the growth inhibition was -13.9% in assay [1]; -9.4% in assay [2]; -11.8% in assay [3]; -7.8% in assay [4]; -25.7% in assay [5]; -9.65% in assay [6].
Take `Cc1ccc(O)c(C(C)(C)C)c1`: the growth inhibition in assay [1] is 14.9%; in assay [2] it was -8%; in assay [3], 20.4%; in assay [4], 21.3%; in assay [5], -0.65%; in assay [6], 8.5%.
As for `CNc1ccc(C(=O)O)cc1C(F)(F)F`, the growth inhibition in assay [1] was -0.35%; in assay [2] it was -1.45%; in assay [3], -6%; in assay [4], 0.65%; in assay [5], -32.6%; in assay [6], 8.85%.
For the molecule `COc1ccc(C(=O)NC(=S)Nc2cc(C(F)(F)F)ccc2Cl)cc1`, the growth inhibition in assay [1] was -18.6%; in assay [2], 0.1%; in assay [3], -11.2%; in assay [4], 84.8% (active); in assay [5] it was -3.8%; in assay [6], 11.7%.
For `CCN(CC(=O)NC(=O)c1ccccc1)c1ccccc1`, the growth inhibition in assay [1] is -1.75%; in assay [2], -14%; in assay [3] it was -4.75%; in assay [4], -34.5%; in assay [5], 5.5%; in assay [6], -12.7%.
In the case of `CCCCCCC(C)OC(C)=O` (stereo unspecified), the growth inhibition in assay [1] was -15.6%; in assay [2] it was -44.5%; in assay [3] it was -2.55%; in assay [4], -20%; in assay [5], -3.5%; in assay [6] it was -13.8%.
With `CC1(C)[C@@H]2C[C@H]1C(Cc1cccc(C[C@H]3c4cc(-c5ccccn5)ncc4[C@H]4C[C@@H]3C4(C)C)c1)c1cc(-c3ccccn3)ncc12` (stereo partly specified), the growth inhibition in assay [1] was -2.2%; in assay [2] it was -14.7%; in assay [3] it was 4.95%; in assay [4] it was -7.7%; in assay [5] it was 45.2%; in assay [6], -8.65%.
Regarding `Cc1ccc(N(C)c2cc(=O)n(C)c(=O)[nH]2)cc1C`, the growth inhibition in assay [1] is 14.4%; in assay [2], 16.2%; in assay [3], 10.3%; in assay [4], 28.3%; in assay [5] it was 12.4%; in assay [6], 14.4%.
Consider `Cc1ccc(NC(=O)Oc2cc(C)c(Cl)cc2C(C)C)cc1`, for which the growth inhibition in assay [1] is -3.9%; in assay [2] it was 54.2%; in assay [3], 43%; in assay [4], -28.2%; in assay [5], 51.4%; in assay [6], 65%.
Take `CCSc1n[nH]c(=S)c2nc[nH]c12`: the growth inhibition in assay [1] was 12.7%; in assay [2] it was 2.6%; in assay [3], 3.7%; in assay [4] it was 6.3%; in assay [5], 8.55%; in assay [6], -6.25%.
As for `Cc1cnoc1/N=C1\C=C(Nc2oncc2C)C(=O)c2ccccc21`, the growth inhibition in assay [1] is -14.7%; in assay [2], -6.55%; in assay [3], -31.9%; in assay [4], 2.9%; in assay [5] it was -17.3%; in assay [6] it was -8.85%.
Regarding `O=C(O)c1ccc([N+](=O)[O-])cc1C(=O)c1cccs1`, the growth inhibition in assay [1] was 0.7%; in assay [2] it was -7.75%; in assay [3], 4.6%; in assay [4], -2.35%; in assay [5], 5.6%; in assay [6], -0.05%.
As for `c1ccc(Cc2[nH]nc(-c3ccccc3)c2N=Nc2ccccc2)cc1`, the growth inhibition in assay [1] was 5.55%; in assay [2], -34.9%; in assay [3], 2.65%; in assay [4], -16.4%; in assay [5], 8.45%; in assay [6] it was -6.1%.
In the case of `O=C(NNC(=S)Nc1ccccc1)C12CC3CC(CC(C3)C1)C2`, the growth inhibition in assay [1] was -12%; in assay [2], 31.4%; in assay [3], 29.8%; in assay [4] it was 14.7%; in assay [5] it was 35.5%; in assay [6], 1.3%.
Regarding `CC1=C(C(=O)NCc2ccccc2)C(c2ccco2)C(C(=O)NCc2ccccc2)=C(C)N1`, the growth inhibition in assay [1] was -34.5%; in assay [2], -20.4%; in assay [3], -37.5%; in assay [4], -13.3%; in assay [5], -9.9%; in assay [6], -21.8%.
Regarding `CCCCn1cnc2c(SC(C)C)nc(N)nc21`, the growth inhibition is -13.1% in assay [1]; -2.15% in assay [2]; 17.4% in assay [3]; -24.9% in assay [4]; 8.8% in assay [5]; -16.2% in assay [6].
Consider `CC12CCC(NC(=O)C3CCCN3C(=O)OCc3ccccc3)CC1CCC1C2CCC2(C)C(NC(=O)C3CCCN3C(=O)OCc3ccccc3)CCC12` (stereo unspecified), for which the growth inhibition in assay [1] is -4.3%; in assay [2], 4.15%; in assay [3], -19.4%; in assay [4], -46%; in assay [5], -5.35%; in assay [6], -3.2%.
`Cc1oc2ccccc2c(=O)c1CO`: the growth inhibition is -12.6% in assay [1]; 13.2% in assay [2]; 2% in assay [3]; -9.85% in assay [4]; -11.1% in assay [5]; -12.2% in assay [6].
Turning to `CC1=C(C(=O)Nc2ccccc2C)C(c2ccc(N(C)C)cc2)C(C(=O)Nc2ccccc2C)=C(C)N1`, the growth inhibition in assay [1] was -27%; in assay [2], -20%; in assay [3], -17.4%; in assay [4] it was -11.2%; in assay [5], -8.95%; in assay [6], -13.8%.
